Compound activity as filed in PubChem BioAssay.
Hits are enriched below; roughly 3% of the tested compounds scored in any of these assays.
CRE-bla Fsk – Cell signaling CRE-BLA (Fsk stim); 71,000 tested, 2.5% active; CHO CRE-bla reporter (cAMP response element driving beta-lactamase), forskolin EC10, beta-lactamase ratio; Potency, µM (top dose mostly 38.2 µM), most hits filed as activators; active means well fitted activation curve with a large enough effect in the signal ratio, with a control signal flat, not every such curve was filed as active; inconclusive means small, poorly fitted or top-dose-only effect, or effect the other way, or a change in a side signal; the % refers to the signal ratio
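CHO CRE-bla cells, overnight plating in Opti-MEM with 0.5% dialyzed FBS; cpd titration + EC10 NKH 477, 3 h 37 °C; CCF4 2 h RT; ex 405/em 460 vs 530 ratio → %Activity, AC50.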
p53ts 32C tox – qHTS Screen for Compounds that Selectively Target Cancer Cells with p53 Mutations: Cytotoxicity of p53ts Cells at the Permissive Temperature | H1299-p53A138V at 32C, ATP luminescence viability, 24 h | Potency, µM (top dose mostly 46.1 µM), most hits filed as cytotoxic | 130,000 tested, 0.93% active | AID 924, 2007; further: nearly all actives have a fitted effect of over 55% in size
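Cells: H1299 p53ts (A138V), 600/well, pre-incubated 16–30 h at 37C. Cpd up to 46 uM, 24 h, 32C. Readout: ATPlite luminescence, 20 min RT. Normalization: DMSO vs tamoxifen 100 uM. AC50 by Hill equation.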
Peg3 imprint – qHTS Assay for Compounds that Induce Erasure of Genomic Imprints; mouse ES Peg3-LacZ reporter, beta-gal luminescence, 40 h; Potency, µM (series often up to 60.7 µM), usual class: activators; 110,000 tested, 0.02% active; AID 1948, 2009
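Gelatin-coated wells received 300 freshly trypsinized female ES cells with a Peg3LacZ-Neo reporter on the maternal allele, then incubated 40 hours at 37C. BetaGlo was added for 5 minutes at room temperature before a single luminescence read.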
p53ts 39C tox – qHTS Screen for Compounds that Selectively Target Cancer Cells with p53 Mutations: Cytotoxicity of p53ts Cells at the Nonpermissive Temperature; H1299-p53A138V viability at 39C, ATP luminescence, 24 h; AID 902, 2007; Potency, µM (titrated, usually from 46.1 µM), usual class: cytotoxic; 130,000 tested, 1.5% active; further: nearly all actives have a fitted effect of over 55% in size
IkB signaling – IkB Signaling; 110,000 tested, 0.04% active; Potency, µM (doses to about 57.1 µM); ABC-DLBCL IkBa-CBG/CBR dual luciferase ratio, 4 h; response scale: scaled: untreated 0%, proteasome inhibitor 100%; active means well fitted curve in the direction sought with a large enough effect in the signal ratio, not every such curve was filed as active; inconclusive means small, poorly fitted or top-dose-only effect, or a change in a side signal; the % refers to the signal ratio;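 further: the direction sought is a rising ratio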
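In this assay, an IκBα–CBG68 fusion accumulates when IKK-driven degradation is blocked; native CBR normalizes for cell number. OCI-Ly3 cells were treated 4 h with compound and doxycycline, then green and red light read after Chroma-Glo addition.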
Of the large screens only hits and unclear results are named; the others gave an inactive call. Unless noted, the call rests on the fitted dose curve; in most records, active means well fitted curve in the direction sought with a large enough effect; inconclusive means small, poorly fitted or top-dose-only effect, or another doubt; inactive means no such curve, though single readings can be large; an effect the other way counts as inactive or inconclusive.

COC(=O)CNc1nc(-c2ccncc2)nc2ccccc12	CRE-bla Fsk 13µM
COc1ccc(-n2c(=O)c(-c3cccs3)nc3cnc(OC)nc32)cc1	CRE-bla Fsk inconclusive
CNc1nnc(-c2ccc(N(C)C)cc2)s1	p53ts 32C tox 6.3µM, p53ts 39C tox 7.9µM (no result: CRE-bla Fsk, Peg3 imprint, IkB signaling)
CCc1ccc(CNC(=O)c2cnc3sc(N4CCOCC4)nn3c2=O)cc1	none (no result: CRE-bla Fsk)
Cc1cccc(-c2nc3scc(CCNC(=O)c4ccc(Br)o4)n3n2)c1	IkB signaling inconclusive (no result: CRE-bla Fsk)
CC1CCN(C(=O)CSc2c(C(C)C)cnc3c2c(=O)n(C)c(=O)n3C)CC1	none (no result: CRE-bla Fsk)
COc1ncc2nc(-c3cc(F)cc(F)c3)c(=O)n(Cc3cccs3)c2n1	CRE-bla Fsk 5.01µM (no result: Peg3 imprint)
CCOC(=O)c1sc(NC(=O)c2ccco2)nc1C	none
COc1ccc(CNc2ncnc3ccc(-c4cccc(C#N)c4)cc23)c(OC)c1	CRE-bla Fsk 0.794µM
O=C(NCC(c1cccnc1)N1CCOCC1)c1ccc2c(c1)OCO2 (centres undefined)	none
COCCOC(=O)c1[nH]c2c(c1C)C(=O)C(C(=O)OC)C(C)C2 (centres undefined)	p53ts 32C tox 15.8µM, p53ts 39C tox 10µM
C=CCn1cnc2c(c1=O)c1nc3ccccc3nc1n2/N=C/c1cc(OC)c(OC)c(OC)c1	CRE-bla Fsk 1.58µM
O=C(Nc1ccc(C(=O)N2CCCCC2)cc1)c1nsc2ccccc12	p53ts 32C tox 3.2µM, p53ts 39C tox 3.2µM, IkB signaling inconclusive (no result: CRE-bla Fsk)
Cc1nn2cnc3sc4c(c3c2nc1=O)CCCC4	none (no result: CRE-bla Fsk, Peg3 imprint, IkB signaling)
Cc1cc(C)cc(NC(=O)CSc2oc(-c3ccco3)nc2S(=O)(=O)c2ccc(Cl)cc2)c1	p53ts 32C tox 10µM, p53ts 39C tox 6.31µM, IkB signaling inconclusive (no result: CRE-bla Fsk)
CCC(=O)Nc1ccc2oc(-c3cccc(C)c3)nc2c1	p53ts 32C tox 13µM, p53ts 39C tox inconclusive
COc1cccc(CNc2nc3ccccc3n2CCN2CCCCC2)c1OC	CRE-bla Fsk 10µM, p53ts 32C tox inconclusive
CN(C)Cc1ccccc1-c1nc(NCc2ccccc2)c2ccccc2n1	none
Fc1ccc(Nc2nc(-c3cccnc3)nc3ccccc23)cc1	CRE-bla Fsk 10µM
CN(C)C(=O)c1ccc(-c2nc(Nc3ccc(F)cc3)c3ccccc3n2)cc1	CRE-bla Fsk 4µM, p53ts 32C tox inconclusive, p53ts 39C tox inconclusive
CCn1c(N2CCN(CC(=O)c3c[nH]c4ccccc34)CC2)nc2c1c(=O)[nH]c(=O)n2C	none
COc1ccc(CNc2oc(-c3ccc(COc4ccc(Cl)cc4)o3)nc2C#N)cc1	none (no result: CRE-bla Fsk)
O=C(c1ccco1)N1CCN(c2ncnc3c(-c4ccccc4)nsc23)CC1	IkB signaling inconclusive
Cc1ccc(CSc2ncc(Cl)c(C(=O)Nc3nc4ccc(C)cc4s3)n2)cc1	IkB signaling inconclusive (no result: CRE-bla Fsk)
CCOc1ccc(-n2c(SCC(=O)Nc3cc(C)ccc3C)nc3c([nH]c4ccccc43)c2=O)cc1	none (no result: CRE-bla Fsk)
CCn1c2ccccc2c2nnc(SCC(=O)NC(C(=O)OC)C(C)C)nc21 (centres undefined)	CRE-bla Fsk inconclusive
CCCc1cc(C(=O)Nc2sc(C)c(C)c2C(=O)OCC)no1	CRE-bla Fsk 2µM
CCOc1ccccc1N1CC(c2nc3ccccc3n2CCCCOc2cc(C)ccc2C)CC1=O (centres undefined)	p53ts 32C tox inconclusive, p53ts 39C tox inconclusive, IkB signaling inconclusive (no result: CRE-bla Fsk)
C=CCn1c2ccccc2c2nnc(SCC(=O)NC(C(=O)OC)C(C)C)nc21 (centres undefined)	CRE-bla Fsk 5µM
Cc1nc2oc3c(NCc4ccccn4)ncnc3c2c2c1COC(C)(C)C2	CRE-bla Fsk inconclusive
COC(=O)c1ccc(CSc2nc(C)nc3c2c(=O)n(C)c(=O)n3C)o1	CRE-bla Fsk 2µM, p53ts 32C tox inconclusive
Cc1ccc(NC(=O)CCNS(=O)(=O)c2ccc3c(c2)CCN3C(=O)C2CC2)c(Cl)c1	none (no result: CRE-bla Fsk)
O=C1C2C3C=CC(C3)C2C(=O)N1Cc1ccccc1 (centres undefined)	CRE-bla Fsk 1µM, IkB signaling inconclusive
CCCCOc1cccc(C2c3c(-c4cc(C)ccc4O)n[nH]c3C(=O)N2CCOC)c1 (centres undefined)	p53ts 32C tox inconclusive, p53ts 39C tox inconclusive, IkB signaling inconclusive (no result: CRE-bla Fsk)
Cc1ccc(-c2nc(-c3ccccc3)no2)c(Cl)c1	p53ts 32C tox 5µM, p53ts 39C tox 7.9µM, IkB signaling inconclusive
Cc1cc(C(=O)NC2=NCCS2)cs1	p53ts 32C tox inconclusive, p53ts 39C tox inconclusive
Cc1ccc(CN2CCSc3ccc(C(=O)NCC(C)c4ccccc4)cc32)cc1 (centres undefined)	IkB signaling inconclusive (no result: CRE-bla Fsk)
CC(=O)NCCNc1nc(-c2ccc(C(=O)N(C)C)cc2)nc2ccccc12	CRE-bla Fsk inconclusive
CCn1c(=O)cc(OCC(=O)N2CCN(c3ccc(C)cc3)C(C)C2)c2ccccc21 (centres undefined)	p53ts 32C tox inconclusive, p53ts 39C tox inconclusive, IkB signaling inconclusive (no result: CRE-bla Fsk)
COc1ccc(NC(=O)c2c(C)oc3ccc(O)c(CN4CCN(C)CC4)c23)cc1Cl	IkB signaling inconclusive (no result: CRE-bla Fsk)
CCC(=O)Oc1c(Sc2ccc(Cl)cc2)c(C)nn1-c1ccccc1	IkB signaling inconclusive (no result: CRE-bla Fsk)
Cc1nnc2ccc(Oc3ccc(-c4ccccc4)cc3)nn12	CRE-bla Fsk 0.794µM
COC(=O)c1ccccc1NC(=O)c1ccc2c(c1)CCN2S(C)(=O)=O	none (no result: CRE-bla Fsk)
COc1ncc2nc(-c3cccs3)c(=O)n(C)c2n1	CRE-bla Fsk 3.16µM
